# Data as given in PubChem BioAssay (NCI).
# Compounds without any hit were thinned out: in the full panel of roughly 79,000, 15% have a hit. Values without a mark were called inactive. Calls of active or inactive are those of the source. No stated cut-off is given here; in the data, active means growth inhibition above about 70%; inactive means the rest.
# Tests used:
# [1] = NCI Yeast Anticancer Drug Screen. Data for the rad52 strain (AID 147);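 further: 0% = growth of vehicle-treated control cultures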; conditions: S. cerevisiae rad52 mutant growth inhibition, active compounds read high
# Procedure, shortened: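 Growth of repair-deficient yeast cells was compared between compound-treated and vehicle-treated cultures to give percent inhibition.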
# [2] = NCI Yeast Anticancer Drug Screen. Data for the wt1 strain (AID 149);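 further: 0% = growth of vehicle-treated wt1 cultures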; conditions: S. cerevisiae wt1 strain (SPY 50644) growth inhibition, active compounds read high
# Procedure, shortened: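 wt1 strain grown with compound or vehicle; inhibition taken from the growth difference.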
# [3] = NCI Yeast Anticancer Drug Screen. Data for the rad50EPP+ strain (AID 151);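 further: 0% = growth of vehicle-treated control cultures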; conditions: S. cerevisiae rad50 mutant strain, active compounds read high
# Procedure, shortened: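 Measured: growth inhibition of rad50EPP+ yeast. Reference: vehicle-treated controls. Screen uses strains with defined genetic alterations in DNA damage repair or cell cycle control.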
# [4] = NCI Yeast Anticancer Drug Screen. Data for the mgt1 strain (AID 153); conditions: S. cerevisiae mgt1 mutant growth inhibition, active compounds read high
# Procedure, shortened: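 Compounds were applied to mgt1 mutant yeast, and growth was then compared against vehicle-treated control cultures to give percent inhibition.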
# [5] = NCI Yeast Anticancer Drug Screen. Data for the rad50 strain (AID 155);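 further: 0% = growth of vehicle-only cultures of the same strain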; conditions: S. cerevisiae rad50 strain growth inhibition, active compounds read high
# Procedure, shortened: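 DNA repair mutant yeast, compound exposure, growth read-out; inhibition is taken relative to vehicle.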
# [6] = NCI Yeast Anticancer Drug Screen. Data for the mec2-1 strain (AID 157); conditions: S. cerevisiae mec2-1 strain, active compounds read high
# Procedure, shortened: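 Compounds were applied to mec2-1 yeast cells. Their growth was then compared with that of vehicle-treated cultures to give growth inhibition.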
# [7] = NCI Yeast Anticancer Drug Screen. Data for the rad14 strain (AID 159);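 further: 0% = growth of vehicle-treated control cultures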; conditions: S. cerevisiae rad14 strain growth inhibition, active compounds read high
# Procedure, shortened: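 DNA repair-defective yeast, compound-exposed; % growth inhibition derived by comparison with vehicle-treated controls.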
# [8] = NCI Yeast Anticancer Drug Screen. Data for the sgs1 mgt1 strain (AID 161);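 further: 0% = growth of cultures given vehicle only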; conditions: S. cerevisiae sgs1 mgt1 strain, active compounds read high
# Procedure, shortened: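 Percent growth inhibition was derived by comparing compound-exposed mutant yeast with vehicle-exposed cultures. The strain carries alterations in DNA damage repair.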
# [9] = NCI Yeast Anticancer Drug Screen. Data for the cln2 rad14 strain (AID 165);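 further: 0% = growth equal to vehicle treated cultures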; conditions: S. cerevisiae cln2 rad14 strain, active compounds read high
# Procedure, shortened: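 Strain: cln2 rad14 yeast, altered in cell cycle control and DNA damage repair. Read-out: growth inhibition vs vehicle.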
# [10] = NCI Yeast Anticancer Drug Screen. Data for the bub3 strain (AID 167); conditions: S. cerevisiae bub3 mutant strain, active compounds read high
# Procedure, shortened: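 In this screen, a yeast mutant lacking normal mitotic checkpoint function is challenged with compound. Relative growth versus vehicle gives the inhibition value.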
# [11] = NCI Yeast Anticancer Drug Screen. Data for the wt2 strain (AID 169);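 further: 0% = growth of vehicle-treated yeast cultures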; conditions: S. cerevisiae wt2 strain growth inhibition, active compounds read high
# Procedure, shortened: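 Growth of compound-treated yeast is measured and expressed as inhibition relative to vehicle-only controls.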
# [12] = NCI Yeast Anticancer Drug Screen. Data for the sgs1 strain (AID 173);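 further: 0% = growth of vehicle-only control cultures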; conditions: S. cerevisiae sgs1 mutant, active compounds read high
# Procedure, shortened: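 Strain with an altered DNA repair or cell cycle pathway exposed to compound. Growth then measured. Value = inhibition versus vehicle control.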
# [13] = NCI Yeast Anticancer Drug Screen. Data for the mlh1 rad18 strain (AID 175); conditions: S. cerevisiae mlh1 rad18 strain growth inhibition, active compounds read high
# Procedure, shortened: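 A repair-deficient yeast strain is exposed to test compound, and growth is scored relative to vehicle-treated controls.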
# [14] = NCI Yeast Anticancer Drug Screen. Data for the CLN2oe strain (AID 163);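 further: 0% = growth of vehicle-only control cultures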; conditions: S. cerevisiae CLN2oe strain, active compounds read high
# Procedure, shortened: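 Cells of an engineered yeast line with disturbed cell-cycle regulation are treated with compound. Inhibition of growth is then calculated relative to the vehicle-treated reference.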
# [15] = NCI Yeast Anticancer Drug Screen. Data for the mlh1 strain (AID 171);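 further: 0% = growth of vehicle-treated control cultures of the same strain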; conditions: S. cerevisiae mlh1 strain growth inhibition, active compounds read high
# Procedure, shortened: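 Test agents were incubated with yeast bearing a defined DNA damage repair or cell cycle control alteration; values are growth inhibition normalised to vehicle-treated cultures.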
# [16] = NCI Yeast Anticancer Drug Screen. Data for the rad18 strain (AID 177); conditions: S. cerevisiae rad18 mutant growth inhibition, active compounds read high
# Procedure, shortened: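 DNA-repair-defective yeast; compound treatment; growth inhibition scored against vehicle.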
# [17] = at 5.0 µM (retest, dose inferred, filed as 0.5)
# [18] = at 50.0 µM (retest, dose inferred, filed as 5.0)
smiles,measurement,setting,value
CCN(CC)CC(=O)c1ccc2cc(Cl)c3ccccc3c2c1,growth inhibition,[1]; at 1.2 µM,14%
same,growth inhibition,[1]; at 3.7 µM,30%
same,growth inhibition,[1]; at 11.0 µM,99% (active)
same,growth inhibition,[1]; at 33.0 µM,98% (active)
same,growth inhibition,[1]; at 100.0 µM,98% (active)
same,growth inhibition,[2]; at 1.2 µM,6%
same,growth inhibition,[2]; at 3.7 µM,17%
same,growth inhibition,[2]; at 11.0 µM,99% (active)
same,growth inhibition,[2]; at 33.0 µM,98% (active)
same,growth inhibition,[2]; at 100.0 µM,98% (active)
same,growth inhibition,[3]; at 1.2 µM,68%
same,growth inhibition,[3]; at 3.7 µM,85% (active)
same,growth inhibition,[3]; at 11.0 µM,98% (active)
same,growth inhibition,[3]; at 33.0 µM,98% (active)
same,growth inhibition,[3]; at 100.0 µM,98% (active)
same,growth inhibition,[4]; at 1.2 µM,0%
same,growth inhibition,[4]; at 3.7 µM,13%
same,growth inhibition,[4]; at 11.0 µM,99% (active)
same,growth inhibition,[4]; at 33.0 µM,99% (active)
same,growth inhibition,[4]; at 100.0 µM,99% (active)
same,growth inhibition,[5]; at 1.2 µM,9%
same,growth inhibition,[5]; at 3.7 µM,18%
same,growth inhibition,[5]; [17],26%
same,growth inhibition,[5]; at 11.0 µM,98% (active)
same,growth inhibition,[5]; at 33.0 µM,98% (active)
same,growth inhibition,[5]; [18],98% (active)
same,growth inhibition,[5]; at 50.0 µM,99% (active)
same,growth inhibition,[5]; at 100.0 µM,98% (active)
same,growth inhibition,[6]; at 1.2 µM,12%
same,growth inhibition,[6]; at 3.7 µM,24%
same,growth inhibition,[6]; [17],26%
same,growth inhibition,[6]; at 11.0 µM,99% (active)
same,growth inhibition,[6]; at 33.0 µM,99% (active)
same,growth inhibition,[6]; [18],99% (active)
same,growth inhibition,[6]; at 50.0 µM,99.2% (active)
same,growth inhibition,[6]; at 100.0 µM,99% (active)
same,growth inhibition,[7]; at 1.2 µM,6%
same,growth inhibition,[7]; at 3.7 µM,13%
same,growth inhibition,[7]; at 11.0 µM,99% (active)
same,growth inhibition,[7]; at 33.0 µM,99% (active)
same,growth inhibition,[7]; at 100.0 µM,99% (active)
same,growth inhibition,[8]; [17],42%
same,growth inhibition,[8]; [18],99% (active)
same,growth inhibition,[8]; at 50.0 µM,99.2% (active)
same,growth inhibition,[9]; [17],6%
same,growth inhibition,[9]; [18],99% (active)
same,growth inhibition,[9]; at 50.0 µM,99.2% (active)
same,growth inhibition,[10]; at 1.2 µM,-4%
same,growth inhibition,[10]; at 3.7 µM,3%
same,growth inhibition,[10]; [17],10%
same,growth inhibition,[10]; at 11.0 µM,98% (active)
same,growth inhibition,[10]; at 33.0 µM,98% (active)
same,growth inhibition,[10]; [18],98% (active)
same,growth inhibition,[10]; at 50.0 µM,99.2% (active)
same,growth inhibition,[10]; at 100.0 µM,98% (active)
same,growth inhibition,[11]; at 1.2 µM,7%
same,growth inhibition,[11]; at 3.7 µM,24%
same,growth inhibition,[11]; at 11.0 µM,99% (active)
same,growth inhibition,[11]; at 33.0 µM,98% (active)
same,growth inhibition,[11]; at 100.0 µM,98% (active)
same,growth inhibition,[12]; at 1.2 µM,25%
same,growth inhibition,[12]; at 3.7 µM,53%
same,growth inhibition,[12]; at 11.0 µM,99% (active)
same,growth inhibition,[12]; at 33.0 µM,98% (active)
same,growth inhibition,[12]; at 100.0 µM,98% (active)
same,growth inhibition,[13]; [17],48%
same,growth inhibition,[13]; [18],98% (active)
same,growth inhibition,[13]; at 50.0 µM,99.2% (active)
CC(=O)CC(c1ccccc1)c1c(O)c2ccccc2oc1=O (stereo not drawn),growth inhibition,[1]; at 1.2 µM,5%
same,growth inhibition,[1]; at 3.7 µM,-1%
same,growth inhibition,[1]; at 11.0 µM,-4%
same,growth inhibition,[1]; at 33.0 µM,16%
same,growth inhibition,[1]; at 100.0 µM,75% (active)
same,growth inhibition,[2]; at 1.2 µM,-10%
same,growth inhibition,[2]; at 3.7 µM,-10%
same,growth inhibition,[2]; at 11.0 µM,-12%
same,growth inhibition,[2]; at 33.0 µM,10%
same,growth inhibition,[2]; at 100.0 µM,64%
same,growth inhibition,[3]; at 1.2 µM,15%
same,growth inhibition,[3]; at 3.7 µM,4%
same,growth inhibition,[3]; at 11.0 µM,-3%
same,growth inhibition,[3]; at 33.0 µM,-4%
same,growth inhibition,[3]; at 100.0 µM,-16%
same,growth inhibition,[4]; at 1.2 µM,13%
same,growth inhibition,[4]; at 3.7 µM,4%
same,growth inhibition,[4]; at 11.0 µM,14%
same,growth inhibition,[4]; at 33.0 µM,44%
same,growth inhibition,[4]; at 100.0 µM,83% (active)
same,growth inhibition,[5]; at 1.2 µM,6%
same,growth inhibition,[5]; at 3.7 µM,5%
same,growth inhibition,[5]; [17],70% (active)
same,growth inhibition,[5]; at 11.0 µM,6%
same,growth inhibition,[5]; at 33.0 µM,20%
same,growth inhibition,[5]; [18],95% (active)
same,growth inhibition,[5]; at 50.0 µM,46.8%
same,growth inhibition,[5]; at 100.0 µM,76% (active)
same,growth inhibition,[6]; at 1.2 µM,-9%
same,growth inhibition,[6]; at 3.7 µM,-9%
same,growth inhibition,[6]; [17],61%
same,growth inhibition,[6]; at 11.0 µM,-4%
same,growth inhibition,[6]; at 33.0 µM,12%
same,growth inhibition,[6]; [18],97% (active)
same,growth inhibition,[6]; at 50.0 µM,31.5%
same,growth inhibition,[6]; at 100.0 µM,67%
same,growth inhibition,[7]; at 1.2 µM,-4%
same,growth inhibition,[7]; at 3.7 µM,0%
same,growth inhibition,[7]; at 11.0 µM,-8%
same,growth inhibition,[7]; at 33.0 µM,19%
same,growth inhibition,[7]; at 100.0 µM,68%
same,growth inhibition,[14]; at 1.2 µM,17%
same,growth inhibition,[14]; at 3.7 µM,22%
same,growth inhibition,[14]; at 11.0 µM,6%
same,growth inhibition,[14]; at 33.0 µM,39%
same,growth inhibition,[14]; at 100.0 µM,70% (active)
same,growth inhibition,[9]; [17],22%
same,growth inhibition,[9]; [18],90% (active)
same,growth inhibition,[9]; at 50.0 µM,54.6%
same,growth inhibition,[10]; at 1.2 µM,11%
same,growth inhibition,[10]; at 3.7 µM,13%
same,growth inhibition,[10]; [17],29%
same,growth inhibition,[10]; at 11.0 µM,14%
same,growth inhibition,[10]; at 33.0 µM,45%
same,growth inhibition,[10]; [18],86% (active)
same,growth inhibition,[10]; at 50.0 µM,62.1%
same,growth inhibition,[10]; at 100.0 µM,79% (active)
same,growth inhibition,[11]; at 1.2 µM,-20%
same,growth inhibition,[11]; at 3.7 µM,-9%
same,growth inhibition,[11]; at 11.0 µM,-13%
same,growth inhibition,[11]; at 33.0 µM,11%
same,growth inhibition,[11]; at 100.0 µM,77% (active)
same,growth inhibition,[15]; at 1.2 µM,-15%
same,growth inhibition,[15]; at 3.7 µM,-3%
same,growth inhibition,[15]; at 11.0 µM,3%
same,growth inhibition,[15]; at 33.0 µM,43%
same,growth inhibition,[15]; at 100.0 µM,85% (active)
same,growth inhibition,[12]; at 1.2 µM,11%
same,growth inhibition,[12]; at 3.7 µM,14%
same,growth inhibition,[12]; at 11.0 µM,7%
same,growth inhibition,[12]; at 33.0 µM,42%
same,growth inhibition,[12]; at 100.0 µM,84% (active)
same,growth inhibition,[13]; [17],32%
same,growth inhibition,[13]; [18],99% (active)
same,growth inhibition,[13]; at 50.0 µM,44.5%
same,growth inhibition,[16]; at 1.2 µM,-12%
same,growth inhibition,[16]; at 3.7 µM,1%
same,growth inhibition,[16]; at 11.0 µM,11%
same,growth inhibition,[16]; at 33.0 µM,27%
same,growth inhibition,[16]; at 100.0 µM,78% (active)
